Compound activity as filed in PubChem.
Most compounds without a hit are left out; they make up all but 1.2% or so of the library.
DSG3 Ab inh: inhibitors of pemphigus antibody binding to DSG3, primary screen, biochemical, bead-based, flow cytometry, scFv-GFP. Desmoglein-3 (Homo sapiens), P32926. DSG3-coupled beads, scFv-anti-DSG3-GFP binding; active compounds read low. binding (percent of control), % at 10 µM. actives 0.48% (n = 310,000);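 active = binding more than 3 SD below its plate's average and above zero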;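 note: hits lower antibody fragment binding to DSG3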
Target sequence (P32926 whole entry, looked up, the tested form may be a part): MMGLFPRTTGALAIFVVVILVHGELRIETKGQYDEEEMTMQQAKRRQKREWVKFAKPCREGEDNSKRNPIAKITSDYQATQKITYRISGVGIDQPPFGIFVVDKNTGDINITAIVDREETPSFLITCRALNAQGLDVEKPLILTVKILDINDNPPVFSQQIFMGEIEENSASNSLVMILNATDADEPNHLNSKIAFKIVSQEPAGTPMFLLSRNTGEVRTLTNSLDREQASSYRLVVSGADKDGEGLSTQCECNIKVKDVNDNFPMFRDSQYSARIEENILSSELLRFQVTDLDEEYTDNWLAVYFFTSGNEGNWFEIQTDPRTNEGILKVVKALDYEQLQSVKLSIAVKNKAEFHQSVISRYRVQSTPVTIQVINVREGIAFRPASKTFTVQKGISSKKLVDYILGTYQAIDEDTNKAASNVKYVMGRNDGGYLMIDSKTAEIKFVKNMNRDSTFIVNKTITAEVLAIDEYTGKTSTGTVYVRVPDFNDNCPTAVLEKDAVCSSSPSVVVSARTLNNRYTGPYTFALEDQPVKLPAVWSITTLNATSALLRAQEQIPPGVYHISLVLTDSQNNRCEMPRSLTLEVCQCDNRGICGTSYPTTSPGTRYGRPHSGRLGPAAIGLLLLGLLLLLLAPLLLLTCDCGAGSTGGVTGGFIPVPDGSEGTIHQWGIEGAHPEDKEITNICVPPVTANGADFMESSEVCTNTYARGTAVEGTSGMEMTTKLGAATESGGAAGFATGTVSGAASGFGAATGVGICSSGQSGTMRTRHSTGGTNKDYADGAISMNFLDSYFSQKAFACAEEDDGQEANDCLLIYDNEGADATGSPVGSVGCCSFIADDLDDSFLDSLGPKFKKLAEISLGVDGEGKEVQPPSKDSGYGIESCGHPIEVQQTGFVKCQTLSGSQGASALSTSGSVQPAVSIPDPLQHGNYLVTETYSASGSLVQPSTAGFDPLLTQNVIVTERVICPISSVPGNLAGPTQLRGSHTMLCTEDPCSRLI
CIT2 TOR yeast: modulators of CIT2-GFP expression in yeast, primary screen, S. cerevisiae, GFP fusion, multiplex flow cytometry, MLPCN library; actives 0.065% (n = 320,000); S. cerevisiae CIT2-GFP strain, 3 h; 100 means same as DMSO wells; GFP response vs DMSO, % at 10 µM;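 active = GFP response relative to DMSO above a set limit, near the screen mean plus 3 SD, cut at about 150% in these data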;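 note: ratio of well median GFP fluorescence to mean of DMSO wells on the plate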
AGP1 TOR yeast: modulators of AGP1-GFP expression in yeast TOR pathway, primary screen, cell-based, multiplex flow cytometry, S. cerevisiae, MLPCN library; GFP response vs DMSO, % at 10 µM; actives 0.02% (n = 320,000); 3 h; GFP as percent of DMSO wells; AID 2066, 2009;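 active = GFP response relative to DMSO above a set limit, near screen average plus 3 SD, cut at about 150% in these data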;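 note: median GFP channel fluorescence of the gated AGP1 strain per well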
LAP4-GFP MLPCN: modulators of LAP4-GFP expression in yeast, primary screen, S. cerevisiae, multiplex flow cytometry, MLPCN library. GFP response vs DMSO, % at 10 µM. 3 h; median GFP as percent of DMSO wells. actives 0.34% (n = 320,000);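 active = GFP response vs DMSO above a set limit, about the screen mean plus 3 SD, cut at about 150% in these data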
MEP2-GFP yeast: modulators of MEP2-GFP levels in yeast, primary screen, S. cerevisiae, multiplex flow cytometry, MLPCN library | S. cerevisiae MEP2-GFP strain, 3 h; 100% = DMSO control level | GFP response vs DMSO, % at 10 µM | actives 0.51% (n = 330,000) | AID 2016, 2009;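 active = GFP response versus DMSO above a set limit, roughly screen mean plus 3 SD, cut at about 180% in these data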;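 note: median GFP fluorescence of the barcode-gated MEP2-GFP cells per well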
RPL19A TOR yeast: RPL19A-GFP expression modulators in yeast, primary screen, cell-based, S. cerevisiae, multiplex flow cytometry, MLPCN. S. cerevisiae RPL19A-GFP strain, 3 h; active compounds read low. percent response vs DMSO, % at 10 µM. actives 0.3% (n = 330,000);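 active = percent response vs DMSO below 50%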;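 note: median channel GFP fluorescence of the barcoded RPL19A-GFP strain; ratio of sample median GFP to plate DMSO average so 100% = DMSO; lower means less RPL19A-GFP as with rapamycin TOR inhibition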
LAP4 cherry2: LAP4-GFP expression modulators in yeast, confirmation, cell-based, second cherry pick, flow cytometry; shares compounds with LAP4-GFP MLPCN; S. cerevisiae LAP4-GFP strain, 3 h; GFP response vs DMSO, % at 10 µM; actives 20% (n = 590); AID 2621, 2010;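 active = GFP signal as percent of the solvent control above about 150%, meaning raised reporter expression, limit read from the data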;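 note: ratio of well median GFP fluorescence to plate DMSO mean so 100% = DMSO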
MEP2 cherry2: modulators of MEP2-GFP levels in yeast, confirmation, S. cerevisiae, flow cytometry GFP, second cherry picks. shares compounds with LAP4-GFP MLPCN. S. cerevisiae MEP2-GFP strain, 3 h. GFP response vs DMSO, % at 10 µM. actives 10% (n = 590). AID 2622, 2010;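 active = GFP signal above 150% of the solvent control wells, that is a rise of more than half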;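 note: median channel GFP fluorescence of all gated yeast cells per well; ratio of median GFP to plate DMSO average so 100% = DMSO level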
RPL19A GFP CP2: RPL19A-GFP modulators in TOR pathway yeast, confirmation, cell-based, S. cerevisiae, flow cytometry, second cherry pick; shares compounds with LAP4-GFP MLPCN; S. cerevisiae RPL19A-GFP strain, 3 h; active compounds read low; 100% means same as DMSO wells; GFP response vs DMSO, % at 10 µM; actives 3% (n = 590);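 active = under 65% GFP response relative to DMSO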;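 note: median GFP channel fluorescence per well over the all cells gate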
CIT2 GFP CP2: modulators of CIT2-GFP expression in yeast, confirmation, flow cytometry, second cherry pick, single plex. S. cerevisiae CIT2-GFP strain, 3 h; DMSO control wells read 100%. GFP response vs DMSO, % at 10 µM. shares compounds with LAP4-GFP MLPCN. actives 8% (n = 590);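 active = GFP response vs DMSO above about 150%, limit read from the data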;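 note: median green fluorescence per well over all gated yeast cells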
AGP1-GFP pick2: AGP1-GFP expression modulators, hit retest, confirmation, cell-based, flow cytometry, S. cerevisiae, cherry pick set 2 | shares compounds with LAP4-GFP MLPCN | S. cerevisiae AGP1-GFP strain, 3 h | percent response vs DMSO, % at 10 µM | 590 tested, under 10 active;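 active = over 150 percent of DMSO response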;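 note: median GFP channel fluorescence over all cells without mother daughter split; sample median GFP divided by mean DMSO control so 100% equals DMSO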
Yeast autofluor: compound autofluorescence in yeast s288c, dose response, artefact control for yeast TOR pathway GFP screen, s288c strain; fluorescence change (kMESF span) at 33 µM; S. cerevisiae s288c, 520 nm autofluorescence, flow cytometry, 3 h; active compounds read high; zero means same as solvent-only cells; shares compounds with LAP4-GFP MLPCN; 610 tested, under 10 active;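 active = fluorescence span over the dose series, or activity score, above about 33, limit read from the data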
Yeast autofl DR: autofluorescence of compounds in yeast s288c, dose response, artefact control for yeast TOR pathway GFP screen, primary hits, KU SAR, s288c parental | fluorescence change (span) at 33 µM | 110 tested, under 10 active | S. cerevisiae s288c parental, compound autofluorescence, flow cytometry, 3 h | shares compounds with LAP4-GFP MLPCN;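 active = fluorescence change span, or the activity score built from it, above 25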
TORC1 bypass gr: wild-type yeast growth inhibition sparing TORC1 bypass cells, mechanism study for yeast TOR pathway GFP screen, BY4741 wild type, TORC1 bypass strain; shares compounds with LAP4-GFP MLPCN; S. cerevisiae BY4741 spot growth rating, 48-72 h; active compounds read low; growth rating (0-3) at 30 µM; 120 tested, under 10 active;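 active = growth rating at most 1 for wild type yeast while the TORC1 bypass strain still grows fully, rated 3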
Active calls of the source: *; ? = inconclusive; nt = not tested or not shown.

SMILES	DSG3 Ab inh	CIT2 TOR yeast	AGP1 TOR yeast	LAP4-GFP MLPCN	MEP2-GFP yeast	RPL19A TOR yeast	LAP4 cherry2	MEP2 cherry2	RPL19A GFP CP2	CIT2 GFP CP2	AGP1-GFP pick2	Yeast autofluor	others
CCOc1ncccc1C(=O)OCC(=O)NCCCc1ccccc1	nt	79	81	86	88	95	nt	nt	nt	nt	nt	nt
NC(N)=N/N=C/c1cccc(Cl)c1Cl	103	87	95	90	94	97	nt	nt	nt	nt	nt	nt
CCN(CC)C(=O)Oc1ccc(Cl)c2cccnc12	97	94	96	111	100	101	nt	nt	nt	nt	nt	nt
CCCOc1ccc(NC(=O)CC2C(=O)N(c3ccc(OCC)cc3)C(=S)N2C2CC2)cc1 (configuration not stated)	100	90	?	69	96	114	nt	nt	nt	nt	nt	nt
Cc1cc(NC2CCCCC2)nc(NCc2ccccc2)n1	102	115	108	103	114	111	nt	nt	nt	nt	nt	nt
COc1ccc(OC)c(Nc2ncnc3sccc23)c1	85	98	98	98	107	100	nt	nt	nt	nt	nt	nt
Cc1nn(-c2ccccc2[N+](=O)[O-])c(=O)c2ccccc12	100	76	22	109	107	60	97	93	99	105	99	nt
CCOC(=O)COc1ccccc1/C=C\[N+](=O)[O-]	92	74	76	188*	91	72	140	122	96	113	101	nt
COc1ccc(-c2[nH]c3ccccc3c2SCCNC(=O)c2ccccc2)cc1	104	148	140	217*	662*	66	98	100	100	97	100	nt
